Laboratory results from PubChem BioAssay (NCI).
Where “and” joins values, the source holds several entries; their conditions need not be identical. Equal entries are not always repeated. Compounds without any hit were thinned out: in the full panel of roughly 83,000, 20% have a hit.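 A percent growth of 40 corresponds to 60% growth inhibition; 0 means no net growth; -100 means all cells died. Active threshold: below 10.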 Calls of active or inactive are those of the source.

Test system: MCF7 breast
Assay: NCI-60 one-dose screen, 48 h (100 = growth as untreated, 0 = no growth, -100 = all killed)
Details: 10 µM unless noted

Structure (SMILES)	growth
O=c1cc(-c2ccc(O)cc2)oc2cc(O[C@@H]3O[C@H](CO)[C@@H](O)[C@H](O)[C@H]3O)cc(O)c12	38.3% [100 µM] (inactive) and 0.613% [100 µM] (active)
N#CC12COC3(CCCCC3C1(C#N)C#N)OC2=N (stereo unspecified)	-25.8% [100 µM] (active)
CC(=O)NC(CS/N=N/c1nc[nH]c1C(N)=O)C(=O)O (stereo unspecified)	28.2% [100 µM] (inactive) and 6.86% [100 µM] (active)
NNC1=N/C(=C\c2ccco2)C(Cl)=N1	16.5% [100 µM] (inactive) and -15.6% [100 µM] (active)
O=C1c2c(O)ccc(O)c2C(=O)c2c(NCCNC(=O)C(O)C(O)C(O)C(O)CO)ccc(NCCNC(=O)C(O)C(O)C(O)C(O)CO)c21 (stereo unspecified)	-95.5% [100 µM] (active) and -100% [100 µM] (active)
CC(C)=CCC/C(C)=C/CC/C(C)=C/CSc1ccc(Cl)cc1C(=O)O	-52.6% [100 µM] (active) and 17.2% [100 µM] (inactive)
Cc1ccc(/C=N/Nc2ccc3ccccc3n2)s1	-79.9% [100 µM] (active) and -100% [100 µM] (active)
CC1=CCC2C3(C)CCC2(C(C)C)C1C3 (stereo unspecified) (tested in a mixture with another compound)	-76.9% [100 µM] (active) and -91.7% [100 µM] (active)
Nc1cc2c3c(cccc3c1)C(=O)N(c1ccc(OCCN3CCCC3)cc1)C2=O	-78.2% [100 µM] (active) and -100% [100 µM] (active)
Cc1cc(N2CCCC2)c([N+](=O)[O-])cc1[N+](=O)[O-]	65.2% [100 µM] (inactive) and 89% [100 µM] (inactive)
CC1(C)CCCC(C)(C2CCC3(C)C2C(O)CC2C4(C)CCC(O)C(C)(C)C4C(O)CC23C)O1 (stereo unspecified)	-19.1% [100 µM] (active) and -85.7% [100 µM] (active)
CCOC(=O)C1(C#N)C(=O)c2cc[n+](CC[n+]3ccc4c(c3)C(=O)C(C#N)(C(=O)OCC)C4=O)cc2C1=O (stereo unspecified)	88.7% [100 µM] (inactive) and 89.4% [100 µM] (inactive)
C=C1C(=O)OC2/C=C(\CO)C(OC(C)=O)CC(O)/C(C)=C/C(OC(=O)C(C)CC)C12 (stereo unspecified)	-87% [100 µM] (active) and -86.7% [100 µM] (active)
CC(=O)c1cc2c(s1)C(=O)c1ccsc1C2=O	-62.9% [100 µM] (active) and -100% [100 µM] (active)
CCOC(=O)CCCOc1cc(-c2ccccc2F)nc2cc3c(cc12)OCO3	14.3% [100 µM] (inactive) and -100% [100 µM] (active)
COc1ccc(C2=C(N)c3ccccc3C2=O)cc1	79.1% [100 µM] (inactive) and 72.9% [100 µM] (inactive)

Structure (SMILES)	growth
Cc1ccc(NC(=S)C#N)c(C)c1	48.6% [100 µM] (inactive) and -77.7% [100 µM] (active)
CC(=O)Nc1c(C)cc2c(nc3n2CCC3OC(C)=O)c1[N+](=O)[O-] (stereo unspecified)	105% [100 µM] (inactive) and 101% [100 µM] (inactive)
Nc1cc2c3c(cccc3c1)C(=O)N(c1ccc(OCCN3CCCCC3)cc1)C2=O	-95.1% [100 µM] (active) and -100% [100 µM] (active)
NC(=O)c1[nH]cnc1/N=N/SCC(N)C(=O)O (stereo unspecified)	45.4% [100 µM] (inactive) and 15.8% [100 µM] (inactive)
O=c1[nH]c(=O)n(C2CC(O)C(CO)O2)cc1Br (stereo unspecified)	29% [100 µM] (inactive) and -14.9% [100 µM] (active)
CCOC(=O)c1nc2cc(C(F)(F)F)ccc2nc1Nc1ccc(F)cc1	34% [100 µM] (inactive) and 3.76% [100 µM] (active)
CCC/C(Cl)=N\OC(=O)Nc1ccc(F)cc1	-78.4% [100 µM] (active) and -69.5% [100 µM] (active)
COc1cc(CC2c3cc(OC)c(OC)cc3CCN2C)c(Oc2cc3c(cc2OC)-c2c(O)c(OC)cc4c2C(C3)N(C)CC4)cc1OC (stereo unspecified)	20.4% [100 µM] (inactive) and -77.4% [100 µM] (active)
O=C1NC(=S)NC1C(Cc1ccccc1)c1ccco1 (stereo unspecified)	19% [100 µM] (inactive) and 3.76% [100 µM] (active)
NC1=NN(c2ccccc2)C2(c3ccncc3C(=O)O)C1C(N)=NN2c1ccccc1 (stereo unspecified)	69.3% [100 µM] (inactive) and 90.4% [100 µM] (inactive)
N#Cc1c(SCc2ccccc2)nc(-c2ccccc2)[nH]c1=S	3.22% [100 µM] (active) and -27% [100 µM] (active)
C[C@]12CC[C@@H]3c4cc(Br)c(O)c(Br)c4CC[C@H]3[C@@H]1CC(Br)C2=O (stereo partly specified)	-71.4% [100 µM] (active) and -70.2% [100 µM] (active)
N#Cc1c(=N)cc2c3ccccc3oc3c(C#N)c(N)[nH]c1c32	74.3% [100 µM] (inactive) and 24.3% [100 µM] (inactive)
O=C(O)c1cnccc1-c1cc(=O)[nH]n1-c1ccccc1	29.1% [100 µM] (inactive) and 3.22% [100 µM] (active)
Oc1ccccc1-c1n[nH]c(-c2ccccc2O)n1	-10.7% [100 µM] (active) and -76.4% [100 µM] (active)
